Measured values from PubChem BioAssay.
Where “and” joins values, the source holds several entries; their conditions need not be identical. Identical values can stand only once. Calls of active or inactive are those of the source.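 Rule for the calls, unless noted: active = inhibition at or above 50% relative to wild type and mutant plate controls; inactive = inhibition below 50%.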

How the values were obtained:
[1] = inhibitors of TNFa-induced NFkB p65 translocation, primary screen, imaging, HUVEC, MLSMR starter and 10KST1 sets (AID 438;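 active = inhibition above 20% together with a positive visual image hit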;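 note: compound added about 3h40 before a 20 min TNFalpha stimulation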;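 for inhibition: signal is the nuclear over cytoplasmic p65 intensity ratio per well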); conditions: HUVEC TNFa-induced p65 nuclear translocation; cell count: measured here: nuclei count (cytotoxicity indicator), at 2.08 µM; inhibition: at 2 µM, stronger effect = higher value, 0% TNFa-plus-vehicle, 100% no-TNFa wells
[2] = reduction of polyQ htt aggregates in cells – imaging, exon1htt(103Q)mCFP cells, high-content imaging, primary screen (AID 483;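 active = visual image review flags a hit and inhibition of aggregation exceeds 20%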;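 note: compound exposure lasted 3 days before fixation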;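 for nuclei count: percent of the per-plate median nuclei count of sample wells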); conditions: exon1htt(103Q)mCFP cell line, aggregate imaging, at 2 µM; inhibition of aggregation: stronger effect = higher value; nuclei count: measured here: cell count, toxicity
[3] = endothelial E-selectin expression blockers – imaging, HUVEC, immunofluorescence, MLSMR starter and 10KST1 sets, primary screen (AID 487;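 active = visually confirmed hit in the image check and inhibition above 20%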;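 for inhibition: signal is fraction of cell area covered by stained E-selectin grains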;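 for nuclei count: 100% = median nuclei count of all wells on the same plate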); conditions: HUVEC TNFalpha-induced E-selectin immunofluorescence imaging, at 2 µM; inhibition: stronger effect = higher value; nuclei count: measured here: cell number, toxicity
[4] = Primary imaging screen for DUSP6 inhibitors that restore phospho-Erk in transfected HeLa cells, chemical complementation (AID 609;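 active = compounds giving at least 50% inhibition in the cell-based MKP-3 phosphatase rescue imaging test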;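 for inhibition: phospho-Erk level distribution per well compared with pooled transfected vehicle control wells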); conditions: HeLa MKP-3 transfected, phospho-Erk imaging KS statistic, at 10 µM, cells stimulated with TPA for 15 min
[5] = molecular target: Dual specificity protein phosphatase 6 (Homo sapiens) (UniProt Q16828); assay: as above; conditions: HeLa MKP-3 transfected, phospho-Erk imaging KS statistic; at 10 µM; stronger effect = higher value; cells stimulated with TPA for 15 min
[6] = molecular target: Voltage-gated potassium channel subunit beta-2 (Rattus norvegicus) (UniProt P62483); assay: inhibitors of rat Kvbeta2 reductase activity – biochemical, NADPH fluorescence, primary screen (AID 622;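 active = fluorescence slope higher than the sample average by over 3 SD, cut at about -0.22 in these data, passing the limit was not always enough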;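 note: slope of raw intensity against log time taken from 70 to 1610 s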); conditions: recombinant KvBeta, 4-cyanobenzaldehyde reduction, at 10 µM, stronger effect = higher value
[7] = molecular target: Voltage-gated potassium channel subunit beta-2 (Rattus norvegicus) (UniProt P62483); assay: enhancers of rat Kvbeta2 NADPH turnover – biochemical, NADPH fluorescence, primary screen (AID 623;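 active = NADPH fluorescence slope more negative than the mean of all samples by about 3 SD, 99.7% confidence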;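 note: fluorescence intensity change per second fitted from 20 to 320 s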); conditions: Recombinant KvBeta, NADPH fluorescence decrease slope, 10 min; at 10 µM; stronger effect = lower value
[8] = molecular target: Alpha-2C adrenergic receptor (Homo sapiens) (UniProt P18825); assay: compounds altering alpha2C-coupled GIRK flux – cell-based, HEK293 alpha2C/GIRK1/2, thallium flux, primary screen (AID 624;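 active = fluorescence slope after compound addition differing from the mean of all screened samples at 99.7% confidence, in either direction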;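 note: slope of fluorescence ratio to pre-addition baseline per second over 15 to 24 s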); conditions: thallium flux BTC fluorescence, at 10 µM, actives lie on both sides
[9] = inhibitors of larval lipid processing in zebrafish, primary screen, whole organism, PED6 fluorescence, gall bladder and intestine (AID 686;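 active = a full or partial loss of lipid-probe fluorescence in the fish gall bladder, intestine or both, judged by eye; inactive = no fluorescence loss, or compound toxic to the fish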;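 note: larvae 5 to 7 days old with five fish per well; signal comes from phospholipase A2 cleavage of quenched PED6 carried via bile; overnight exposure to compound and PED6 before scoring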); conditions: Zebrafish larvae PED6 lipid processing, fluorescence scoring; screened at 20 µM (by protocol)
[10] = loss of swimming-algae plug formation – whole organism, Chlamydomonas reinhardtii, WT vs cilia-less mutant, absorbance, 96-well, primary screen (AID 463189); conditions: Chlamydomonas reinhardtii gravitaxis, OD600 absorbance, 2 days; at 10 µM; stronger effect = higher value;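 note: 0% = wild type cc124 cells in DMSO and 100% = ciliumless bld1 mutant cells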
[11] = blockers of RIG-like receptor reporter activation – cell-based, Sendai virus stimulus, luciferase, 10K MLSCN set, TLR/RLR signaling modifier project, primary screen (AID 602276;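 active = inhibition at or above 50% at 10 µM; inactive = inhibition below 50%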;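 note: firefly luciferase from ISG56 promoter only with Renilla not read in this screen; 0% = Sendai virus plus DMSO and 100% = medium plus DMSO without virus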); conditions: HEK293 RL24 IRF3 luciferase reporter, at 10 µM, stronger effect = higher value
[12] = TLR3 IRF3 reporter activation blockers – cell-based, poly I:C stimulus, luciferase, 10K MLSCN set, primary screen (AID 602277;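 active = inhibition of the reporter signal at or above 50%; inactive = inhibition below 50%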); conditions: HEK293-TLR3 RL24 IRF3 luciferase reporter, at 10 µM, stronger effect = higher value
[13] = measured here: cell density z-score
[14] = measured here: nuclear c-Myc green intensity z-score
[15] = measured here: nuclear pErk red intensity z-score, stronger effect = higher value

Sequence of Voltage-gated potassium channel subunit beta-2 (Rattus norvegicus) (P62483 whole entry, looked up): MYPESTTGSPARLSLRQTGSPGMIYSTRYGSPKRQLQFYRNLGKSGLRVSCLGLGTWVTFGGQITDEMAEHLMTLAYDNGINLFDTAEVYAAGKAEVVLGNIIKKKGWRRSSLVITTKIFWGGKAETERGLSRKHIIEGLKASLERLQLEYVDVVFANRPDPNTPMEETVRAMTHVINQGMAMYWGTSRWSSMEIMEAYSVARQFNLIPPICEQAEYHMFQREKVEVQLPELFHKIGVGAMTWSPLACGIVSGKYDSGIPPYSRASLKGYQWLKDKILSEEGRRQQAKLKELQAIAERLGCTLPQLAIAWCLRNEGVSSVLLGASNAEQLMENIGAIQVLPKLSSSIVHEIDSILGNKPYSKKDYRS
Sequence of Alpha-2C adrenergic receptor (Homo sapiens) (P18825 whole entry, looked up): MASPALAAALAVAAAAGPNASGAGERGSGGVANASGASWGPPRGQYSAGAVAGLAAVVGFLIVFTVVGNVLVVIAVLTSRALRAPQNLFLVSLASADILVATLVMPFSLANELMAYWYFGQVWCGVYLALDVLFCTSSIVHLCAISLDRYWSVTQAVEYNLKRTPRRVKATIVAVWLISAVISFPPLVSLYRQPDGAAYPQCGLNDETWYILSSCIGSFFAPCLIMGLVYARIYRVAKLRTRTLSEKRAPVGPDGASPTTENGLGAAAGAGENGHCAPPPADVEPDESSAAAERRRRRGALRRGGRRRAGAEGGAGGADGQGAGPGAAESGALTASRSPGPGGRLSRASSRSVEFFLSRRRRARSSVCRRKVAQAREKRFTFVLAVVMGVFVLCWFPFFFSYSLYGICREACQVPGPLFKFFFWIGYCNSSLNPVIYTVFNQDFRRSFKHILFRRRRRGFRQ
Sequence of Dual specificity protein phosphatase 6 (Homo sapiens) (Q16828 whole entry, looked up): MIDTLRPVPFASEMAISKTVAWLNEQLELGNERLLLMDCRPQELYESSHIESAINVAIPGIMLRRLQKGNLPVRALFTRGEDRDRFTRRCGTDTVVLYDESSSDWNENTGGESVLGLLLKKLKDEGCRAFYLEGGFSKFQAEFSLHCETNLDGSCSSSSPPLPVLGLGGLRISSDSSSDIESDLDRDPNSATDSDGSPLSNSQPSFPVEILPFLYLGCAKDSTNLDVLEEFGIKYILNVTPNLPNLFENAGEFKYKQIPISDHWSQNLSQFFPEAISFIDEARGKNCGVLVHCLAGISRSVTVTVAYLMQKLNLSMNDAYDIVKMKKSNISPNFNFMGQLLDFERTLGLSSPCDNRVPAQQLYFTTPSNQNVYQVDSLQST

| SMILES | cell count [1] | inhibition [1] | inhibition of aggregation [2] | nuclei count [2] [%] | inhibition [3] | nuclei count [3] [%] | z-score [4, 13] | z-score [4, 14] | z-score [4, 15] | inhibition [5] | fluorescence slope [6] | NADPH fluorescence slope [7] | slope [8] | outcome [9] | inhibition [10] | inhibition [11] | inhibition [12] |
| --- | --- | --- | --- | --- | --- | --- | --- | --- | --- | --- | --- | --- | --- | --- | --- | --- | --- |
| COc1ccc(Cl)cc1C(=O)NCCc1ccc(S(=O)(=O)NC(=O)NC2CCCCC2)cc1 | 517 | -3.1% (inactive) | -17.2% (inactive) | 105 | 48.6% (inactive) | 80.7 | 0.545 | -1.59 | -0.882 | 5.79% (inactive) | -0.462 (inactive) | -5.3e-05 (inactive) | 0.00532 (inactive) | inactive | 3.54% (inactive) and -10.9% (inactive) | 19.2% (inactive) | 42.8% (inactive) |
| CCN(CC)CCNC(=O)c1cc(Cl)c(N)cc1OC | 552 | -4.5% (inactive) | 5.6% (inactive) | 106 | -17.3% (inactive) | 120 | 0.156 | -0.776 | 0.343 | -0.493% (inactive) | -0.444 (inactive) | 4.3e-05 (inactive) | 0.00461 (inactive) | inactive | 8.75% (inactive) and -3.64% (inactive) | -8.87% (inactive) | 30.5% (inactive) |
| CC(=O)OCC(=O)[C@@]1(OC(C)=O)[C@@H](C)C[C@H]2[C@@H]3C[C@H](F)C4=CC(=O)C=C[C@]4(C)[C@@]3(F)[C@@H](O)C[C@@]21C | 659 | -5.5% (inactive) | -7.2% (inactive) | 68.3 | -71.2% (inactive) | 116 | 1.64 | -1.42 | -1.55 | 29.1% (inactive) | -0.482 (inactive) | -7.3e-05 (inactive) | 0.00497 (inactive) | inactive | 3.31% (inactive) | 4.93% (inactive) | 44.4% (inactive) |
| C[C@]12CCC(=O)C=C1CC[C@@H]1[C@@H]2[C@@H](O)C[C@@]2(C)[C@H]1CC[C@]2(O)C(=O)CO | 526 | 1.3% (inactive) | -3.8% (inactive) | 63.5 | -35.4% (inactive) | 94.1 | -3.38 | -0.793 | -0.0815 | 5.42% (inactive) | -0.459 (inactive) | -3.2e-05 (inactive) | 0.00455 (inactive) | inactive | 2.91% (inactive) and -18.2% (inactive) | 4.18% (inactive) | 38.7% (inactive) |
| CCCOc1ccc(N2C(=O)C3ON(c4ccccc4)C(c4ccc(O)c(OC)c4)C3C2=O)cc1 (stereo not drawn) | 413 | -5.2% (inactive) | 2.2% (inactive) | 110 | -53.3% (inactive) | 124 | 0.885 | -0.229 | -0.338 | 7.42% (inactive) | -0.41 (inactive) | -0.0001 (inactive) | 0.00809 (inactive) | inactive | -8.77% (inactive) | 16.5% (inactive) | 16.8% (inactive) |
| COC(=O)C1=C(N)Oc2cc(C)[nH]c(=O)c2C1c1ccncc1 (stereo not drawn) | 415 | -3.5% (inactive) | 5.1% (inactive) | 99.8 | -70.4% (inactive) | 132 | 1.07 | -0.647 | -1.1 | 11.4% (inactive) | -0.45 (inactive) | -0.000119 (inactive) | 0.00625 (inactive) | inactive | 35.9% (inactive) | 22.8% (inactive) | 38.8% (inactive) |
| C[C@]12CC[C@H]3[C@@H](CCC4=CC(=O)CC[C@@]43C)[C@@H]1CC[C@@H]2C(=O)CO | 632 | -0.8% (inactive) | 4.5% (inactive) | 37.5 | -114% (inactive) | 118 | -0.564 | -1.57 | -0.166 | -2.46% (inactive) | -0.521 (inactive) | -1e-05 (inactive) | 0.00387 (inactive) | inactive | -3.19% (inactive) | 1.11% (inactive) | 43.7% (inactive) |
| CC[N+](C)(C)c1cccc(O)c1 | 610 | -6.9% (inactive) | 10.2% (inactive) | 102 | -108% (inactive) | 130 | -0.368 | -0.0907 | -0.21 | 3.45% (inactive) | -0.492 (inactive) | -5.2e-05 (inactive) | 0.00476 (inactive) | inactive | 6.97% (inactive) and -3.25% (inactive) | 16.5% (inactive) | 38.2% (inactive) |
| C=CCn1c(SCC#N)nc2c(c1=O)C(C)(C)Cc1ccccc1-2 | 648 | -0.1% (inactive) | 11.6% (inactive) | 107 | -30.9% (inactive) | 136 | 1.4 | 0.411 | -0.925 | 34.8% (inactive) | -0.315 (inactive) | -5.8e-06 (inactive) | 0.00525 (inactive) | inactive | 104% (active) | -4.84% (inactive) | 6.72% (inactive) |
| COC(=O)c1cccc(Nc2cc(C)nc(-c3ccccc3O)n2)c1 | 614 | -12.4% (inactive) | -1% (inactive) | 92.7 | -86.5% (inactive) | 118 | -0.273 | 0.157 | -0.334 | 9.91% (inactive) | -0.279 (inactive) | -1.2e-05 (inactive) | 0.00663 (inactive) | inactive | 5.5% (inactive) | -10.3% (inactive) | -37.2% (inactive) |
| CCOc1nc(-c2ccncc2)nc2ccccc12 | 416 | 5.6% (inactive) | -55% (inactive) | 13.3 | -66.1% (inactive) | 116 | -2.21 | -0.624 | 0.47 | 4.25% (inactive) | -0.322 (inactive) | 3e-05 (inactive) | 0.00435 (inactive) | inactive | 39.6% (inactive) | 13.1% (inactive) | 16.5% (inactive) |
| O=C(O)c1cccnc1Nc1cccc(C(F)(F)F)c1 | 579 | -0.7% (inactive) | 7.2% (inactive) | 55.6 | -109% (inactive) | 125 | -1.55 | -0.913 | 0.921 | 3.59% (inactive) | -0.507 (inactive) | -5.7e-05 (inactive) | 0.00519 (inactive) | inactive | 0.869% (inactive) and -7.21% (inactive) | 17.3% (inactive) | 24.1% (inactive) |
| NS(=O)(=O)c1cc2c(cc1Cl)NC=NS2(=O)=O | 531 | -6.4% (inactive) | -4.4% (inactive) | 92.2 | 13.8% (inactive) | 108 | 0.808 | 0.404 | -1.03 | 23.2% (inactive) | -0.492 (inactive) | -0.000201 (active) | 0.00527 (inactive) | inactive | 11.8% (inactive) and 7.71% (inactive) | -14.2% (inactive) | -10.5% (inactive) |
| CCOC(=O)CSC1=C(C#N)C(=O)NC2(CCCCC2)S1 | 580 | -10.9% (inactive) | -5.9% (inactive) | 108 | -43.8% (inactive) | 131 | -1.03 | 0.989 | 0.0798 | -7.86% (inactive) | -0.497 (inactive) | -4.9e-05 (inactive) | 0.00597 (inactive) | inactive | -1.64% (inactive) | 8.53% (inactive) | 100% (active) |
| Nc1ccc2cn[nH]c2c1 | 616 | 0.3% (inactive) | 9% (inactive) | 94.8 | -58.4% (inactive) | 123 | -0.59 | 0.481 | -0.693 | 5.79% (inactive) | -0.531 (inactive) | -2.3e-05 (inactive) | 0.00412 (inactive) | inactive | -10.8% (inactive) | 3.56% (inactive) | 33% (inactive) |
| CCCCC[C@H](O)/C=C/[C@H]1C=CC(=O)[C@@H]1C/C=C\CCCC(=O)O | 543 | -11.1% (inactive) | 16% (inactive) | 84.8 | -33.9% (inactive) | 110 | 1.78 | -0.725 | -0.854 | 7.39% (inactive) | -0.458 (inactive) | -5.4e-05 (inactive) | 0.00837 (inactive) | inactive | 5.58% (inactive) | -2.27% (inactive) | 25% (inactive) |
| C[C@]12C=CC(=O)C=C1CC[C@@H]1[C@@H]2[C@@H](O)C[C@@]2(C)[C@H]1CC[C@]2(O)C(=O)COC(=O)CCC(=O)O | 671 | -6.3% (inactive) | 6.5% (inactive) | 85.8 | -27.3% (inactive) | 120 | 1.3 | 0.17 | -0.0671 | 19.2% (inactive) | -0.471 (inactive) | -8e-05 (inactive) | 0.00574 (inactive) | inactive | 15.8% (inactive) | 6.58% (inactive) | 46.6% (inactive) |
| CSC1=C(C#N)C(C)CC(=O)N1 (stereo not drawn) | 552 | -5.8% (inactive) | -2% (inactive) | 112 | 1.9% (inactive) | 108 | -0.957 | -0.437 | 0.604 | -5.89% (inactive) | -0.51 (inactive) | -6.2e-05 (inactive) | 0.00463 (inactive) | inactive | 19.4% (inactive) | 13.8% (inactive) | 12.5% (inactive) |
| O=C(O)CCc1cc(I)c(Oc2ccc(O)c(I)c2)c(I)c1 | 623 | -9.5% (inactive) | -4.4% (inactive) | 107 | -120% (inactive) | 127 | 1.17 | -0.143 | 0.645 | 9.37% (inactive) | -0.522 (inactive) | -5.4e-05 (inactive) | 0.00395 (inactive) | inactive | 3.29% (inactive) | 21.3% (inactive) | 34.6% (inactive) |
